# Measured values: PubChem BioAssay
# Values joined by “and” are separate entries in the source; they are usually repeats but may differ in a detail not shown here. Equal values may be shown once. Active and inactive are the calls of the source. Unless noted, how the calls were made is not given here.
# Experiments:
# [1] = P. berghei load reduction in hepatocytes – cell-based, HepG2, luciferase luminescence, HepG2 viability, primary screen (AID 624349; in the data active means parasite load remaining mostly below about 12%, no sharp cut-off; inactive means mostly above about 10%;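 further: 100% = mean of DMSO negative control wells on the same plate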); conditions: P. berghei liver stage in HepG2, luciferase luminescence, concentration not given here; parasite load remaining: stronger effect = lower value; viability: measured here: HepG2 viability without parasites
# [2] = signal quenchers or enhancers, Cy5 substrate/SSB – biochemical, NIH Clinical Collection, E. coli SSB, artefact control for HCV NS3 helicase inhibitor project (AID 743268); conditions: Cy5-oligo bound E. coli SSB, fluorescence interference
# [3] = tested on: Hepatitis C virus NS3 helicase; assay: blockers of NS3h binding to DNA – biochemical, fluorescence polarization, NIH Clinical Collection, primary screen (AID 743270); conditions: NS3 helicase binding to Cy5-dT15 DNA, stronger effect = higher value, concentration not given here
# [4] = molecular target: Single-stranded DNA-binding protein (Escherichia coli (strain K12)) (UniProt P0AGE0); assay: SSB-ssDNA binding inhibitors – biochemical, fluorescence polarization, NIH Clinical Collection, counter-screen for HCV NS3 helicase inhibitor project (AID 743271; in the data active means inhibition above about 28%); conditions: E. coli SSB-DNA binding, stronger effect = higher value, concentration not given here
# [5] = compounds distorting NS3 helicase fluorescence signal – biochemical, NIH Clinical Collection, artefact control for HCV NS3 helicase inhibitor project (AID 743272); conditions: fluorescence interference counterscreen, HCV NS3 helicase assay; stronger effect = lower value;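 further: HCV NS3 helicase with a Cy5 labelled single stranded DNA probe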
# [6] = tested on: Neuropilin-2 / VEGF-C interaction (human); assay: small molecules blocking Neuropilin-2/VEGF-C interaction – biochemical, microplate binding format, z-score (AID 743281); conditions: microplate NRP2/VEGF-C binding assay; stronger effect = lower value
# [7] = Wnt pathway potentiators raising nuclear beta-catenin – imaging, WNT3A-conditioned medium, mouse C2C12, NPC library, primary screen (AID 1117326; in the data active means nuclear beta-catenin stimulation mostly above about 4.2%, no sharp cut-off; inactive means mostly below about 10%); conditions: stronger effect = higher value
# [8] = stimulators of insulin release from INS-1E, primary screen, cell-based, 5 mM glucose, NPC library (AID 1117329;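 active means compound raises insulin release from rat beta cells at 5 mM glucose, no numeric limit stated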); conditions: rat INS-1E insulin secretion, at 10 µM, stronger effect = higher value
# [9] = growth inhibition of GSK3B-pretreated HCT116 cells – cell-based, CellTiter-Glo, 0.2 to 20 µM (AID 1117336;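 active means compounds lowering colon cancer cell viability after pretreatment blocking the GSK3B kinase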); conditions: HCT116 viability after GSK3B inhibitor, at 20 µM, stronger effect = higher value
# [10] = inhibition of endothelial tube formation, primary screen, imaging, VEGF stimulated, CD31 staining, tube area, NPC library (AID 1117340;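 active means compound that reduces growth-factor-driven endothelial tube area in a mixed cell culture, no cutoff stated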); conditions: VEGF-stimulated ADSC/ECFC co-culture, at 10 µM, stronger effect = higher value
# [11] = GLP1 release stimulators, primary, NCI-H716, NPC library (AID 1117341;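 active means compound raises GLP1 secretion from the human gut endocrine cells, with no numeric limit stated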); conditions: NCI-H716 cells, at 10 µM, stronger effect = higher value
# [12] = HCT116 colon cancer cell growth inhibition, primary screen, CellTiter-Glo luminescence, NPC library (AID 1117342;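 active means compounds that lower survival of HCT116 colon cancer cells in the luminescence readout, no numeric limit stated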); conditions: at 20 µM (top of the series)
# [13] = reduced SW480 viability measured with CellTiter-Glo, NPC library, primary (AID 1117343;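 active means compounds that lower viability of the colon cancer cells in the luminescence readout, with no numeric limit stated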); conditions: CellTiter-Glo luminescence; at 20 µM (top of the series)
# [14] = NPC library primary testing for decreased DLD-1 cell viability via CellTiter-Glo (AID 1117346;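 active means compounds that lower survival of DLD-1 colon cancer cells in the luminescence readout, no cutoff given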); conditions: DLD-1 viability, CellTiter-Glo luminescence; at 20 µM (top of the series)
SMILES,parasite load remaining [1],viability [1],fluorescence ratio [2],inhibition [3],inhibition [4],fluorescence ratio [5],z-score [6],nuclear beta-catenin stimulation ([7]; at 10 µM),"nuclear beta-catenin stimulation ([7]; stimulation, at 2 µM)",insulin secretion stimulation [8],viability decrease [9],tube area decrease [10],GLP1 secretion stimulation [11],inhibition of viability [12],viability decrease (inhibition) [13],viability decrease (inhibition) [14],outcome [6]
CC(C)c1ccc2oc3nc(N)c(C(=O)O)cc3c(=O)c2c1,196% (inactive),67.7%,1.01 (inactive),2.77% (inactive),6.06% (inactive),0.99 (inactive),0.737 (inactive),0.2% (inactive),-1.6%,3.2% (inactive),8.7% (inactive),0% (inactive),0.3% (inactive),-17% (inactive),17.9% (inactive),-27.9% (inactive),–
CCCN[C@H]1CCc2nc(N)sc2C1,115% (inactive) and 91.5% (inactive) and 28.8% (inactive),75% and 71% and 70.5%,1.02 (inactive),-0.4% (inactive),-1.64% (inactive) and 0.67% (inactive),0.97 (inactive) and 1 (inactive),-0.903 (inactive) and 0.751 (inactive),0.9% (inactive),0.5%,-3.1% (inactive),7.2% (inactive),-9.5% (inactive),2.6% (inactive),5.4% (inactive),51.7% (active),38.1% (inactive),–
C[C@@H]1CN(CCCn2c3ccccc3c3ccccc32)C[C@H](C)N1,35.7% (inactive),37.6%,0.94 (inactive),-6.33% (inactive),1.18% (inactive),0.94 (inactive),-0.119 (inactive),6.5% (inactive),4.9%,16.2% (inactive),97.5% (active),48.2% (active),20% (active),107% (active),128% (active),82.7% (active),–
CN1CCN(C2=Nc3cc(F)ccc3Cc3ccccc32)CC1,91.4% (inactive) and 40.9% (inactive),62.6% and 67%,0.91 (inactive),-1.97% (inactive),1.97% (inactive),0.9 (inactive),-0.511 (inactive),-1.1% (inactive),-3%,3.3% (inactive),12.5% (inactive),13% (inactive),8% (inactive),37.7% (inactive),26.9% (inactive),-2.4% (inactive),–
COc1cc(C)nc(-n2nc(C)cc2OC)n1,32% (inactive) and 118% (inactive) and 64.4% (inactive),46.8% and 89.6% and 75.3%,0.95 (inactive),-0.22% (inactive),5.91% (inactive),0.88 (inactive),-0.659 (inactive),-1.3% (inactive),-0.3%,2.5% (inactive),-5% (inactive),24.2% (inactive),-5.7% (inactive),-10.1% (inactive),1.8% (inactive),-17.2% (inactive),–
O=C1CC2(CCCC2)CC(=O)N1CCNCC1COc2ccccc2O1 (stereo not drawn),46.8% (inactive),69.1%,0.98 (inactive),-8.95% (inactive),-4.33% (inactive),0.98 (inactive),0.317 (inactive),0.9% (inactive),0.6%,5% (inactive),-32% (inactive),-4.9% (inactive),-2.3% (inactive),25.7% (inactive),14.5% (inactive),-5.7% (inactive),–
NCC1CCC(C(=O)Oc2ccc(CCC(=O)O)cc2)CC1 (stereo not drawn),104% (inactive),78.2%,1.02 (inactive),-1.98% (inactive),-3.18% (inactive),0.94 (inactive),-0.934 (inactive),0.5% (inactive),1%,-2.1% (active),1.9% (inactive),4.4% (inactive),1.4% (inactive),-7.95% (inactive),17.7% (inactive),3.17% (inactive),–
CCN1CC(CCN2CCOCC2)C(c2ccccc2)(c2ccccc2)C1=O (stereo not drawn),66% (inactive),70.6%,0.9 (inactive),-8.95% (inactive),5.91% (inactive),0.88 (inactive),-0.0578 (inactive),-1.3% (inactive),-3.1%,0.3% (inactive),11.2% (inactive),-7% (inactive),3.1% (inactive),17% (inactive),13.5% (inactive),4.2% (inactive),–
O=c1c(-c2ccccc2)c1-c1ccccc1,7.97% (inactive),65.5%,0.98 (inactive),-0.4% (inactive),1.44% (inactive),0.79 (active),-0.326 (inactive),40.6% (active),22.6%,0.3% (inactive),41.9% (inactive),103% (active),-2.9% (inactive),64.4% (active),106% (active),64.3% (active),–
CCCc1nc(C)c2c(=O)[nH]c(-c3cc(S(=O)(=O)N4CCN(CC)CC4)ccc3OCC)nn12,37.6% (inactive) and 31.5% (inactive) and 37.1% (inactive),202% and 68.7% and 126%,0.94 (inactive),-13.3% (inactive),-1.97% (inactive),0.93 (inactive),–,0.1% (inactive),-1%,-0.4% (inactive),-11.4% (inactive),-2.1% (inactive),0.1% (inactive),23.1% (inactive),14.2% (inactive),-13.5% (inactive),inactive
CC(C)(O)c1ccccc1CC[C@@H](SCC1(CC(=O)O)CC1)c1cccc(/C=C/c2ccc3ccc(Cl)cc3n2)c1,105% (inactive) and 55% (inactive),73.6% and 151%,0.98 (inactive),6.73% (inactive),4.52% (inactive),1.03 (inactive),-0.15 (inactive),9.7% (inactive),-0.2%,1.4% (inactive),111% (active),-7.2% (inactive),80.8% (active),114% (active),133% (active),102% (active),–
COCc1c(C(C)C)nc(C(C)C)c(/C=C/[C@@H](O)C[C@@H](O)CC(=O)O)c1-c1ccc(F)cc1,149% (inactive) and 309% (inactive),53.2% and 109%,1.03 (inactive),-4.36% (inactive),-2.41% (inactive),0.99 (inactive),-0.18 (inactive),18.8% (active),44.8%,-0.8% (inactive),107% (active),107% (active),3.1% (inactive),112% (active),151% (active),98.6% (active),–
OCc1cccnc1,56.9% (inactive),66.4%,0.93 (inactive),-1.09% (inactive),-1.18% (inactive),0.87 (inactive),-0.624 (inactive),0.5% (inactive),1%,-1.9% (inactive),-11.1% (inactive),-10% (inactive),1.4% (inactive),-9.5% (inactive),-6.5% (inactive),7.3% (inactive),–
NC1CCN(c2nc3c(cc2F)c(=O)c(C(=O)O)cn3-c2ccc(F)cc2F)C1 (stereo not drawn),96.2% (inactive) and 26.3% (inactive),82.6% and 76%,0.97 (inactive),-5.15% (inactive),9.91% (inactive),0.98 (inactive),-1.29 (inactive),1% (inactive),0.1%,3.3% (inactive),24.4% (inactive),3.6% (inactive),2.2% (inactive),-9.3% (inactive),-19.3% (inactive),-39.1% (inactive),–
COC(=O)CCc1ccc(OCC(O)CNC(C)C)cc1 (stereo not drawn),82.9% (inactive) and 30.6% (inactive),72.2% and 73%,1.05 (inactive),-1.98% (inactive),-5.49% (inactive),1.01 (inactive),0.0866 (inactive),-2% (inactive),0.1%,6.9% (inactive),-7.2% (inactive),-8.1% (inactive),-0.5% (inactive),18.6% (inactive),39.7% (inactive),16.8% (inactive),–
CC(C)(C)C(O)/C=C/c1ccc2c(c1)OCO2 (stereo not drawn),76% (inactive),68%,0.94 (inactive),-4.59% (inactive),-2.76% (inactive),0.88 (inactive),-0.389 (inactive),0% (inactive),1.5%,-1.1% (inactive),-4.45% (inactive),-6.4% (inactive),1.9% (inactive),11.7% (inactive),-0.9% (inactive),-1.3% (inactive),–
CCOc1cc(CC(=O)N[C@@H](CC(C)C)c2ccccc2N2CCCCC2)ccc1C(=O)O,85.6% (inactive) and 16.6% (inactive) and 98.7% (inactive),77.8% and 183% and 76.2%,1.02 (inactive),5.94% (inactive),2.21% (inactive),1.02 (inactive),-0.286 (inactive),-1.5% (inactive),0.2%,43.9% (active),70.5% (active),-11.3% (inactive),0.5% (inactive),29.7% (inactive),68.3% (active),33.3% (inactive),–
N#Cc1ccc(C(c2ccc(C#N)cc2)n2cncn2)cc1,127% (inactive) and 107% (inactive) and 48.7% (inactive),71.5% and 77.2% and 128%,1 (inactive),2.77% (inactive),-1.64% (inactive),0.97 (inactive),-0.196 (inactive),-1.6% (inactive),0%,0.6% (inactive),-9.1% (inactive),-17.6% (inactive),-2.1% (inactive),9.8% (inactive),-2.1% (inactive),-3.3% (inactive),–
